Rows were chosen to be rich in hits. Some 2.9% of all compounds tested hit in one or more screens of this group.
TRPML1 agonist: qHTS for Agonists of the Human Mucolipin Transient Receptor Potential 1 (TRPML1); activation, % (no concentration beside the values); TRPML1-expressing cells, Ca2+ dye fluorescence, FDSS; hit rate 0.12% among 410,000; in the data active = activation above about 50%; note: 0% is about no effect
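Tetracycline-induced TRPML1-DL cells are seeded and incubated overnight before loading with a no-wash Ca2+ dye and quencher. Agonist activity is taken from the 110 s fluorescence read following compound pin-transfer on an FDSS, before EC80 54-4 challenge.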
DRD3 agonist: qHTS of D3 Dopamine Receptor Agonist: qHTS; D3R DiscoveRx beta-arrestin cells, luminescence, 90 min; max activation, %; hit rate 0.58% among 410,000; AID 652048, 2013; D(3) dopamine receptor (Homo sapiens), P35462; in the data active = max activation above about 30%; note: 0% is about no effect
Target sequence (P35462 whole entry, looked up): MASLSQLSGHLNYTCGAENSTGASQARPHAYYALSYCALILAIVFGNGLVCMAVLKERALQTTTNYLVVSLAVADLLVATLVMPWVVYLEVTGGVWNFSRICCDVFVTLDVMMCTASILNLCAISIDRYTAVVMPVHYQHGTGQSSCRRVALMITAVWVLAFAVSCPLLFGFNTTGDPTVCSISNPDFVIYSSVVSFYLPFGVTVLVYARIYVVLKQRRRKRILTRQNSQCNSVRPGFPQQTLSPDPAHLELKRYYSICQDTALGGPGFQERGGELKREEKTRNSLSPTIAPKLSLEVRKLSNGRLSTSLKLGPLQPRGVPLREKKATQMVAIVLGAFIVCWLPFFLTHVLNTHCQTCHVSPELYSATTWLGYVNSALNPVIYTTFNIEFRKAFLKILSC
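Cells at 1500/well, incubated overnight, then treated with pinned compounds (dopamine as control) for 90 min at 37 degrees C. DiscoveRx reagent added for 30 - 60 minutes at room temperature; luminescence read.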
DRD3 antagonist: qHTS of D3 Dopamine Receptor Antagonist: qHTS. D(3) dopamine receptor (Homo sapiens), P35462. D3R cells, DiscoveRx beta-arrestin luminescence, antagonist mode; stronger effect = lower value. max response, negative = inhibition, %. hit rate 2.5% among 360,000. AID 652054, 2013; in the data active = max response below about -50%; note: % is set by controls: 0 for no effect and ±100 for the full control effect
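Cells plated overnight at 1500 cells/well, then exposed to library compounds with dopamine controls for 90 minutes at 37 degrees C. DiscoveRx reagent added for 30–60 minutes at room temperature; luminescence read, quantitative HTS format.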
TRPML1 blocker: qHTS for Inhibitors of the Human Mucolipin Transient Receptor Potential 1 (TRPML1); TRPML1-inducible cells, Ca2+ dye fluorescence, FDSS; stronger effect = lower value; inhibition of EC80 agonist-evoked calcium signal; activity change, negative = inhibition, % (no concentration beside the values); AID 624415, 2012; hit rate 0.02% among 390,000; Mucolipin-1 (Homo sapiens), Q9GZU1; in the data active = activity change below about -50%;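 note: stimulus is agonist 54-4 at its EC80 concentration; % is set by controls: 0 for no effect and ±100 for the full control effect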
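Calcium fluorescence in TRPML1-DL cells induced overnight with Tet: a 110 s read after compound pin addition, then a 110 s antagonist read after challenge with 54-4 at 4 uM final (EC80).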
Active calls of the source: *; ? = inconclusive; . = not tested or not shown; ! = a repeat was not active.

SMILES | TRPML1 agonist | DRD3 agonist | DRD3 antagonist | TRPML1 blocker
COc1ccc(-c2cc(C)no2)cc1S(=O)(=O)N1CCOc2ccccc21 | 0.1 | -8.8 | -13.5 | -0.1
COc1ccc2c(c1)/C(=C\c1cccc(/C=C3/C(=O)Nc4ccc(OC)cc43)n1)C(=O)N2 | 0.1 | -18.2 | -53.0* | 5.9
c1ccc(CNc2ncnc3c2ncn3Cc2ccccc2)cc1 | -0.7 | . | . | .
O=c1[nH]c(CN2CCN(c3ccc(O)cc3)CC2)nc2scc(-c3ccc(Cl)cc3)c12 | 0.1 | 98.4* | 21.4 | 15.8
CCOC(=O)C1(CCOC)CCN(Cc2nc(-c3cccs3)oc2C)CC1 | 1.2 | -12.0 | ? | -9.3
COc1ccc(C(=O)NNC(=S)NC(=O)C(C)(C)C)cc1 | 50.7* | 2.1 | -14.1 | 32.4
CCN1CCN(c2sc(S(=O)(=O)CC)nc2S(=O)(=O)c2ccc(Cl)cc2)CC1 | -0.1 | -4.4 | -105.4* | 1.2
O=C(CN1C(=O)CCSc2ccccc21)Nc1ccc(C(F)(F)F)cc1 | 2.1 | 4.7 | . | -15.8
Cc1ccccc1NC(=O)CSc1nc2c(oc3ccccc32)c(=O)n1Cc1ccco1 | 0.4 | -14.0 | . | 3.3
Cc1ccc(S(=O)(=O)C=CS(=O)(=O)c2ccc(C)cc2)cc1 | 6.3 | -17.0 | -99.4* | 24.1
CCc1cc(/C=C/c2ccnc3ccccc23)ccc1N(C)C | 22.1 | . | . | .
Cn1c(=O)n(CC(=O)NC2CCCCC2)c(=O)c2ccccc21 | -0.4 | -6.6 | -58.5* | -17.1
Cc1nc2ccccc2nc1-c1csc(-c2ccccc2)n1 | -0.7 | . | . | .
O=c1c2ccccc2sn1-c1ccc(F)cc1 | 1.6 | -22.6 | -53.6* | 4.9
COc1ccc(S(=O)(=O)N2CCCCCC2)cc1C(=O)OCC(=O)NC(N)=O | -0.5 | 3.6 | 5.2 | 6.4
O=P(c1ccccc1)(c1ccccc1)c1ccccc1C(Br)Br | -0.8 | 3.0 | -67.0* | -20.5
Cc1[nH]n(-c2ccc([N+](=O)[O-])cc2)c(=O)c1C=NCCc1c[nH]c2ccccc12 | -0.1 | 37.1* | 0.9 | 2.7
O=S(N1CCCCC1)C12CC3CC(CC(C3)C1)C2 (configuration not stated) | 0.0 | 4.0 | 4.5 | -0.8
COc1ccc(C[C@H]2CN3C(=NC[C@@H]3Cc3ccc(O)cc3)N2CCNC(=O)c2ccc(C)c(Br)c2)cc1 | -0.4 | -67.2 | -98.4* | 27.7
COc1ccc(OCC(=O)Nc2c(C(=O)N3CCN(c4ccccc4)CC3)oc3ccccc23)cc1 | -0.1 | 88.8* | . | -13.2
Nc1ccc(C(Cc2ccnc3ccccc23)Cc2ccnc3ccccc23)cc1 | -1.0 | . | . | .
O=C(C1CCN(CCCc2ccccc2)CC1)N(CCc1ccccc1)Cc1ccccc1 | 1.6 | -12.7 | ? | 1.2
COc1ccc(C(O)(CCN2CCCCC2)C2CCCCC2)cc1 (configuration not stated) | 0.5 | -41.1 | -52.5* | 19.4
COc1ccc(-c2oc(=O)c3cc(OC)c(OC)cc3c2C(F)(F)F)cc1 | 0.9 | 62.2* | 21.3 | -0.4
COc1cccc(C2CC(=O)Nc3c2c(=O)nc2c(C)cccn32)c1 (configuration not stated) | 1.1 | 6.6 | . | 6.9
SMILES | TRPML1 agonist | DRD3 agonist | DRD3 antagonist | TRPML1 blocker
COc1ccc(NC(=O)CN(C)S(=O)(=O)c2ccc3c(c2)c(=O)n(C)c(=O)n3C)cc1 | 0.2 | 5.7 | 7.8 | -87.2*!
CCOC(=O)N1CCN(C(=O)Cn2c(=O)sc3ccccc32)CC1 | -0.2 | -4.6 | 11.0 | 0.7
CCCCNCC#CCOc1cc(C)ccc1C(C)C | 3.5 | 0.3 | -52.0* | 18.7
Clc1ccc(CN2CCN(c3ncccn3)CC2)cc1 | -1.4 | 36.2* | 14.4 | 2.9
O=C(CSC(=S)N1CCCCC1)Nc1nc(-c2ccccc2)c(-c2ccccc2)o1 | -0.2 | -40.2 | -51.8* | 2.5
N#C/C(=C\c1ccc(-c2ccc(Cl)c(C(=O)O)c2)o1)c1nc2ccccc2[nH]1 | 3.5 | 4.6 | . | -20.6
Cn1c(=O)c2sccc2n2c(CCC(=O)Nc3ccc(F)cc3)nnc12 | 2.1 | 1.7 | . | -21.8
CCn1nc(-c2ccc(C)cc2)nc2c(=O)n(C)c(=O)nc1-2 | -0.5 | . | . | .

Assay outcomes: PubChem, National Center for Advancing Translational Sciences (NCATS)
